Source: ChEMBL document CHEMBL3988442, “University of Dundee, Small-Polar-MMV Screening Library” (2021)
For some of these results: Entries with a potency or affinity are not part of this list.

Experiments:
Design in all cases: scale not given: direction of the effect not stated beside the values
[1] = target: Protein translocase subunit SecA (Escherichia coli (strain K12)) (UniProt P10408); assay: Assay to Identify E. coli SecA ATPase Inhibitors; format: functional; details: 30 µM
[2] = target: T1, Ubiquitin-activating enzyme e1, putative (Leishmania donovani (strain BPK282A1)) (UniProt E9BSI1); assay: Leishmania donovani Ubiquitin Activating Enzyme (LdE1); format: functional; details: 30 µM
T1 sequence (whole entry): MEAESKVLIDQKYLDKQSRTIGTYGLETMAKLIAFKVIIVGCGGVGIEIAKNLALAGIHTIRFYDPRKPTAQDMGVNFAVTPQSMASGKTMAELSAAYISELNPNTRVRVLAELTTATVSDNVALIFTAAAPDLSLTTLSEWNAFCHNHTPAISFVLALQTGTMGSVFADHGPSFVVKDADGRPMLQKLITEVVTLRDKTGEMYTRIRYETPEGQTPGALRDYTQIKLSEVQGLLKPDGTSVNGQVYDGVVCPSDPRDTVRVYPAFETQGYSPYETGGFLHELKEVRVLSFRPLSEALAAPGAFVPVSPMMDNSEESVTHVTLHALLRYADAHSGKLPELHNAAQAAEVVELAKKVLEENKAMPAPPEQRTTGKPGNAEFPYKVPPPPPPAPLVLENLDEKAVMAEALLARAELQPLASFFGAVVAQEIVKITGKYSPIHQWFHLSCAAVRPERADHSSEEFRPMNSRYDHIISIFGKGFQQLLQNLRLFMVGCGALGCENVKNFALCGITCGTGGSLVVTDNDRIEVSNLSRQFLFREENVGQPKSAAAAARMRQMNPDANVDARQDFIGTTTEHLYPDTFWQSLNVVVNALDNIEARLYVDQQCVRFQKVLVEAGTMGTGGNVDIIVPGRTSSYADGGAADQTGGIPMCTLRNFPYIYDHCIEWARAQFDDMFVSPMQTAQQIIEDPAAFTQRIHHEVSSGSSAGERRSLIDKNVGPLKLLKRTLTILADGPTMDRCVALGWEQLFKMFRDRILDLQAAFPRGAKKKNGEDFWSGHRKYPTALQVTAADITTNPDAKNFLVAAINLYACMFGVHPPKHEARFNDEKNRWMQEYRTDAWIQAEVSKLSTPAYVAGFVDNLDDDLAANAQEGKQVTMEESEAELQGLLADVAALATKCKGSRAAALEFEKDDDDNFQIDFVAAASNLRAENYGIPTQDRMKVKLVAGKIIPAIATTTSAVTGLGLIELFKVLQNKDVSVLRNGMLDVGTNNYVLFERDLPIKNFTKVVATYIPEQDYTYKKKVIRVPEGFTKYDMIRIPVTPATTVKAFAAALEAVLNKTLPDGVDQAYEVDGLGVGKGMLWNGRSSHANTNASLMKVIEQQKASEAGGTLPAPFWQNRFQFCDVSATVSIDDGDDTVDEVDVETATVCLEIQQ

[3] = target: AMP-activated protein kinase, AMPK (Homo sapiens) (UniProt P54646+O43741+P54619+Q9UGJ0+Q9Y478+Q13131+Q9UGI9); assay: AMP-dependent Kinase enzyme assay. An in vitro enzyme assay that detects ADP turnover that is directly proportional to AMPK activity. This uses naive AMPK that is activated during the assay with MK-8722; format: functional; details: 30 µM
[4] = target: Sialic acid-binding Ig-like lectin 9 (Homo sapiens) (UniProt Q9Y336); assay: Hs-Siglec9 ALPHAscreen SOP 20170721; details: 10 µM
Chain of Sialic acid-binding Ig-like lectin 9 (Homo sapiens) (Q9Y336 whole entry): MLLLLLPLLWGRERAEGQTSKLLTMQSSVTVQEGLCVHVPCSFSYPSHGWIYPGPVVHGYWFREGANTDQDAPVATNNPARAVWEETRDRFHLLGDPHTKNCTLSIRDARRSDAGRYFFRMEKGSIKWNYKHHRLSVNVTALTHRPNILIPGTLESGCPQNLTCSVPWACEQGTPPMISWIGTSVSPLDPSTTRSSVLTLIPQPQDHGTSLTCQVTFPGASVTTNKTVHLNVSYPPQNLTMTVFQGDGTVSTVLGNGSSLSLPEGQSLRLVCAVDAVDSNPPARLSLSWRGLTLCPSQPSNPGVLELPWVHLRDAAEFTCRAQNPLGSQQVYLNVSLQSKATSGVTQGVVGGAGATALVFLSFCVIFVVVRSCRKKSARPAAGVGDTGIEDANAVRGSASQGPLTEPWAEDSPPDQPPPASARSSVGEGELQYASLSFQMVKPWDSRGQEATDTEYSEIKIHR

Trypanosoma cruzi = assay: Trypanosoma cruzi phosphomannomutase and mannose-1-phosphate guanylyltransferase assay; format: functional; details: 10 µM
[5] = target: T2, Arginase-2, mitochondrial (Homo sapiens) (UniProt P78540); assay: in vitro enzyme assay to detect the production of urea directly proportional to the activity of Arginase II; format: functional; details: 33.3 µM; note: in the data most compounds retested in dose-response had high values
T2 sequence (whole entry): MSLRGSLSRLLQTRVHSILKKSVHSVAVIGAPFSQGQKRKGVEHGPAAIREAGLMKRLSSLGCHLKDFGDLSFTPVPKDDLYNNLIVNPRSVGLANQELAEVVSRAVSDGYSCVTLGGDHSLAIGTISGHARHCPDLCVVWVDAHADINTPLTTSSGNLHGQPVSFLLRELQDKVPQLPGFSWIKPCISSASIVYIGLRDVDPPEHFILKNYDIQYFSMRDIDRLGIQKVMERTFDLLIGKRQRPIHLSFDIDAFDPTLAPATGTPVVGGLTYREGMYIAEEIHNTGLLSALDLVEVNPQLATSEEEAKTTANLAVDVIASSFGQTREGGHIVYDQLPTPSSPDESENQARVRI

[6] = target: T3, Proteasome subunit beta (Trypanosoma cruzi) (UniProt O96673); assay: Trypanosoma cruzi proteasome chymotrypsin-like activity (TcProtChymo) assay.; note: in the data most compounds retested in dose-response had high values; format: functional; details: 9.37 µM
T3 sequence (whole entry): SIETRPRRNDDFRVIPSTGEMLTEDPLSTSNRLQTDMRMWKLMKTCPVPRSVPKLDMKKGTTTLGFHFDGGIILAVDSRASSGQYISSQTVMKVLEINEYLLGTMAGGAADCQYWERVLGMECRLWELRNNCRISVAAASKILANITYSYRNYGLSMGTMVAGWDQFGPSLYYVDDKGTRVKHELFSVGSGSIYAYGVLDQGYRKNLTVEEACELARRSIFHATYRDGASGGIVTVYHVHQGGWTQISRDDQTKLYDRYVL

Homo sapiens = species: Homo sapiens; assay: To identify inhibition of the IFN signalling (Jak-Stat) pathway via expression of an eGFP reporter gene under the control of an IFN-stimulated response element (ISRE) containing MxA promoter.; format: functional; details: 30 µM
[7] = target: T4, Tyrosyl-tRNA synthetase, putative (Trypanosoma cruzi (strain CL Brener)) (UniProt Q4DSP6); assay: Trypanosoma cruzi tyrosyl tRNA synthetase (TcYRS) _High Tyrosine SOP; format: functional; details: 30 µM; note: in the data most compounds retested in dose-response had high values
T4 sequence (whole entry): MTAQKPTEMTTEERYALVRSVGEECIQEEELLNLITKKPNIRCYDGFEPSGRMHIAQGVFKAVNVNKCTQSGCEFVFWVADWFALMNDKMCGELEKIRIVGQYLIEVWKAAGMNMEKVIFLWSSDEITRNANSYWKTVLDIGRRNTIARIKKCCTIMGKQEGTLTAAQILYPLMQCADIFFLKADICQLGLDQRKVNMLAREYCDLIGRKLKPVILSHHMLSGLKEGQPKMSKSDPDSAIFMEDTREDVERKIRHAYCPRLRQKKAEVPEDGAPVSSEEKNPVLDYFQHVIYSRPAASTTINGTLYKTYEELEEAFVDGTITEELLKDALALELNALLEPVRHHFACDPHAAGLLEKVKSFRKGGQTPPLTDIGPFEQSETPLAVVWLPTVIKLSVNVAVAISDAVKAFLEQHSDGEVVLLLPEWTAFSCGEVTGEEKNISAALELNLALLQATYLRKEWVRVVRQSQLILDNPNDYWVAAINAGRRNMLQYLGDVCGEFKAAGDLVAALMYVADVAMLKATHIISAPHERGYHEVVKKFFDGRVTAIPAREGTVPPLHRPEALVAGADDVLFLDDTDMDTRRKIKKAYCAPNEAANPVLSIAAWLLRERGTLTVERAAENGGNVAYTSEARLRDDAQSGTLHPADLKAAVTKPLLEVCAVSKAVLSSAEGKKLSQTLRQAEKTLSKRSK

[8] = target: T4, Tyrosyl-tRNA synthetase, putative (Trypanosoma cruzi (strain CL Brener)); assay: Trypanosoma cruzi tyrosyl tRNA synthetase (TcYRS) SOP; format: functional; details: 30 µM
[9] = target: Chromo domain-containing protein 1 (Saccharomyces cerevisiae (strain ATCC 204508 / S288c) (Baker's yeast)) (UniProt P32657); assay: ScCHD-1 Enzyme Inhibition Assay; format: functional; details: 30 µM; note: in the data most compounds retested in dose-response had high values
Chain of Chromo domain-containing protein 1 (Saccharomyces cerevisiae (strain ATCC 204508 / S288c) (Baker's yeast)) (P32657 whole entry, the tested form may be a part): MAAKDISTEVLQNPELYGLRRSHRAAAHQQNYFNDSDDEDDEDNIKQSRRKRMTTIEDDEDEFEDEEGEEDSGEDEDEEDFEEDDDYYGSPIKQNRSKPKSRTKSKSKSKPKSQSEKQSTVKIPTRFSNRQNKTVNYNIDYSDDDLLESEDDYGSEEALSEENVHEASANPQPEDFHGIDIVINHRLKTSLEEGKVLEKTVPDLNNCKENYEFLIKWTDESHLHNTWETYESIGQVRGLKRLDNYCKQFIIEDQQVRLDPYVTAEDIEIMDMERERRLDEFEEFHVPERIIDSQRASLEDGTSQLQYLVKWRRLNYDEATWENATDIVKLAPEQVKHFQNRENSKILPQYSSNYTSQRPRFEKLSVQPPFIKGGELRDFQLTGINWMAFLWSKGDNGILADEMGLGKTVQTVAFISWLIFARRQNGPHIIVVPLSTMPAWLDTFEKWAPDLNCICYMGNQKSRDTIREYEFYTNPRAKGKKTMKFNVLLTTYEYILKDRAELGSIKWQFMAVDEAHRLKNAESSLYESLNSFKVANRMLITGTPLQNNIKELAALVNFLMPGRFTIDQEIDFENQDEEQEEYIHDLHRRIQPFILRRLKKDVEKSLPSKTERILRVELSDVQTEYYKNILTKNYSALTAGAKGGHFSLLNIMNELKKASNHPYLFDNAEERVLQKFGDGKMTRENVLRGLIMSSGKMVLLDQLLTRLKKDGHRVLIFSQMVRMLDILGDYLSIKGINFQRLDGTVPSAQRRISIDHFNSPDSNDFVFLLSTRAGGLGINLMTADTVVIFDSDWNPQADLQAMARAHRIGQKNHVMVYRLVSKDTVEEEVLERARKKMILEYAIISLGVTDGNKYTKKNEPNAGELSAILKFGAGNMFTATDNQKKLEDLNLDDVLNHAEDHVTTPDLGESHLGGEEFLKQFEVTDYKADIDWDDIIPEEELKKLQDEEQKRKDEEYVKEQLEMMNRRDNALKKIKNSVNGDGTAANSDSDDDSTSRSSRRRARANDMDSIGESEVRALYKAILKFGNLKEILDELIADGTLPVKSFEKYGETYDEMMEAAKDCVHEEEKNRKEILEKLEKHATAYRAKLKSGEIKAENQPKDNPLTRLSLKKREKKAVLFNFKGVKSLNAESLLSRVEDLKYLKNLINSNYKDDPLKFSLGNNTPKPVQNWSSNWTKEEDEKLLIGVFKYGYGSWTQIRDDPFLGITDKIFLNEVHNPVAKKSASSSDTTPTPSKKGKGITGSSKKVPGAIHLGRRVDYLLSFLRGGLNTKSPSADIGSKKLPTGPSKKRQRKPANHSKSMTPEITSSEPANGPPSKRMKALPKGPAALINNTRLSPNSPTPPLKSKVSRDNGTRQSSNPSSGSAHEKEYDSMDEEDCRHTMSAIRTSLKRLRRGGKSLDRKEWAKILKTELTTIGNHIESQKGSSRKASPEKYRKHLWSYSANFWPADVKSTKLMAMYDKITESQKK

Chain of Protein translocase subunit SecA (Escherichia coli (strain K12)) (P10408 whole entry): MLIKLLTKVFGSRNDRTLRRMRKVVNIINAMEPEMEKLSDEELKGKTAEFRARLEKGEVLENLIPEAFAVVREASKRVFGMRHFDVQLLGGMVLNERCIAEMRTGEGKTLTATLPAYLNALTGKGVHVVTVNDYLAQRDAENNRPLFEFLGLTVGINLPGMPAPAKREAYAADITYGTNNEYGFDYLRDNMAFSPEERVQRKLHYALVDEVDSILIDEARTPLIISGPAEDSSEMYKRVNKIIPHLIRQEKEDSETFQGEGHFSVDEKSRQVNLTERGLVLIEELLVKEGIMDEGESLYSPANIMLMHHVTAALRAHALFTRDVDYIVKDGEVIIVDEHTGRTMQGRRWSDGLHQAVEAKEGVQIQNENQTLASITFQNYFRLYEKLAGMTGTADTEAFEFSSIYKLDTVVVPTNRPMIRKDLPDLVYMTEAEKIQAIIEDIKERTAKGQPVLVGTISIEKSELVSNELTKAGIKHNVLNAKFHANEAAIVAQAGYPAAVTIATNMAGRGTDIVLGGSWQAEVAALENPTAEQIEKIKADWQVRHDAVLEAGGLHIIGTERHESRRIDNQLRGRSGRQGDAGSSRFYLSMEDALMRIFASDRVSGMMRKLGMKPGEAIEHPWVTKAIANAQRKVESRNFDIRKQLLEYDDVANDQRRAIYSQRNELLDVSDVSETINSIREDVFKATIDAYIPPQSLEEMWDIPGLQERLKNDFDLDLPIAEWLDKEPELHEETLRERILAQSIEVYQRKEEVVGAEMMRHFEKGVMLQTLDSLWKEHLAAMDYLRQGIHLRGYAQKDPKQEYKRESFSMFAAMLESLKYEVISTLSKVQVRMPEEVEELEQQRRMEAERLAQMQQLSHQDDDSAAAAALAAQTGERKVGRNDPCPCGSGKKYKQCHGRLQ

| SMILES | Percent Effect [1] | Percent Effect [2] | Percent Effect [3] | Percent Effect [4] | Percent Effect (Trypanosoma cruzi) | Percent Effect [5] | Percent Effect [6] | Percent Effect (Homo sapiens) | Percent Effect [7] | Percent Effect [8] | Percent Effect [9] |
| --- | --- | --- | --- | --- | --- | --- | --- | --- | --- | --- | --- |
| Cc1cc2c(=O)n3c(nc2s1)CCN(C(=O)c1scnc1C)CC3 | -1.99% | 9.46% | 9.3% | 2.42% | -1.58% | -5.34% | 7.49% | -18% | -1.07% | 11.7% | -8.95% |
| CCN(CC)CCNC(=O)c1ccn(COc2cc(C)cc(C)c2)n1 | -1.61% | 9.33% | 0.388% | 2.31% | -0.197% | -8.28% | 21.4% | 0.95% | 6.35% | 15.4% | -9.92% |
| CC(C)CNC(=O)Nc1ccc(CN2CCOC2=O)cc1 | -6.23% | -15.3% | -5.54% | 6.22% | -2.23% | 0.442% | 12.8% | 25.7% | -7.37% | -25.6% | -1.07% |
| CC(C)c1csc(C2CCCN(C(=O)Cn3ccccc3=O)C2)n1 (stereo unspecified) | -2.92% | 2.63% | 1.07% | -4.27% | 8.27% | -1.92% | 3.68% | 10.9% | 0.49% | 9.76% | -9.15% |
| Fc1cccc(-c2nc(CN3CCCCC3Cn3cncn3)co2)c1 (stereo unspecified) | -2.29% | 7.59% | 1.61% | 1.08% | 7.65% | 1.52% | 1.72% | -27.5% | 3.45% | 13.9% | -6.86% |
| c1csc(N2CCCN(Cc3nc(C4CC4)no3)CC2)n1 | -5.91% | 10.4% | -4.1% | 9.22% | -0.749% | -2.49% | -1.18% | 19% | 5.83% | 14.6% | 5.76% |
| CCOc1ccccc1-c1noc(CN(C)Cc2cnn(C)c2)n1 | 1.46% | 8.11% | -5.04% | 7.46% | -2.12% | -4.76% | 11.9% | 4.5% | 4.76% | 9.76% | -1.75% |
| COCC(=O)N1Cc2cnc(Cc3ccc(OC)cc3)nc2C1 | -5.39% | 5.48% | -2.68% | -3.21% | 0.392% | 3.64% | 10.3% | 1.33% | 8.6% | 15% | -4.76% |
| CCCOCC(=O)NS(=O)(=O)c1ccc2c(c1)OCCCO2 | -8.22% | 0% | 0.981% | -3.65% | -6.07% | 0% | -0.423% | 13.9% | -2.46% | -6.17% | 1.45% |
| COc1ncccc1CNc1cc(N2CCCC2CO)ncn1 (stereo unspecified) | -1.73% | 2.6% | -6.5% | 5.75% | 3.75% | -8.54% | 13.3% | 20.9% | 3.88% | 12.2% | -10.4% |
| COCc1nc2cc(NCc3ccncc3)ccc2o1 | 6.12% | 54% | -108% | -0.763% | -1.76% | 9.58% | 13.4% | -8.66% | 4.95% | -1.22% | 2.52% |
